The nature of experiment [1]: anti-His antibody binders, primary screen, artefact control for SMM control protein annotation, biochemical, small-molecule microarray, 635 nm fluorescence (AID 1128).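 Note: score merges feature fluorescence with signal-to-noise for each printed compound spot.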 Conditions: anti-His Alexa647 antibody binding, higher = more signal.
The subject of experiment [2] is Human papillomavirus type 1a E7 protein (residues 1-88). Briefly: HPV1a E7 small-molecule binders, primary screen, biochemical, small-molecule microarray, residues 1-88, 635 nm (AID 1129). Conditions: small-molecule microarray binding, fluorescence 635 nm; higher = more signal.
Experiment [3] has as its target Focal adhesion kinase 1 (Homo sapiens) (UniProt Q05397). Briefly: small-molecule microarray binders of FAK, primary screen, biochemical, 635/667 nm fluorescence, BSA, DTT (AID 1130).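 Note: composite of spot emission at 667 nm and signal to noise over triplicate slides.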 The conditions noted are these: PTK2 binding, 635 nm fluorescence, higher = more signal.
Experiment [4] has as its system Fibrinogen (Alexa647-labelled). The experiment is described as follows: fibrinogen binders on compound microarrays, profiling panel, artefact control for SMM control-protein annotation, biochemical, small-molecule microarray, 635/667 nm fluorescence (AID 1131).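 Note: z-score merges 667 nm fluorescence with per-spot signal-to-noise over triplicate slides.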 The conditions noted are these: fibrinogen-A647 binding fluorescence, higher = more signal.
In experiment [5] the target is Follistatin (Homo sapiens) (UniProt P19883). Briefly: follistatin binders on small-molecule microarrays, primary screen, biochemical, small-molecule microarray, 635/667 nm fluorescence (AID 1132). Conditions: FST binding, 635 nm fluorescence, higher = more signal.
Experiment [6] addresses Fibroblast growth factor 2 (Homo sapiens) (UniProt P09038). Briefly: FGF2 binders on small-molecule microarrays, primary screen, biochemical, small-molecule microarray, 635/667 nm fluorescence (AID 1133). Conditions: small-molecule microarray binding, FGF2, fluorescence 635/667; higher = more signal.
The nature of experiment [7]: mitochondrial membrane potential change in A549 cells, profiling panel, cell-based, JC-1 fluorescence, basal, 24 h, 100 nL (AID 1138).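 Note: A549 lung adenocarcinoma cells under basal conditions with no added stimulus; test concentration not given here.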 Conditions: higher = more signal.
The next experiment has as its system Lefty1. Briefly: Lefty1 binders on small-molecule microarrays, primary screen, biochemical, small-molecule microarray, 635/667 nm fluorescence (AID 1139). Conditions: small-molecule microarray binding, fluorescence 635/667; higher = more signal.
The test system of experiment [8] is wheat germ agglutinin (Triticum aestivum), Alexa647-labelled. Briefly: wheat germ agglutinin binders on compound microarrays, profiling panel, artefact control for SMM control-protein annotation, biochemical, small-molecule microarray, 635/667 nm fluorescence (AID 1140).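 Note: score merges 667 nm feature emission with signal to noise over triplicate slides.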 Conditions: WGA-A647 binding, 635 nm fluorescence, higher = more signal.
For experiment [9], the target named is Luciferin 4-monooxygenase (Photinus pyralis) (UniProt P08659). Briefly: firefly luciferase enzyme inhibitors, primary screen, biochemical, luminescence, purified enzyme, 2006 set (AID 1141).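 Note: cell-free assay with purified firefly luciferase at 100 ng per well in PBS; test concentration not given here.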 Conditions: SteadyGlo luminescence, 30 min, higher = more signal, called active from +8 up or from −8 down.
In experiment [10] the test system is Wnt5a (protein binding on small-molecule microarray). Briefly: Wnt5a binders on small-molecule microarray, primary screen, biophysical, 635/667 nm fluorescence (AID 1142).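 Note: fluorescence read at 667 nm with signal to noise per printed feature.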 The conditions noted are these: 635 nm fluorescence, higher = more signal.
Experiment [11] in a line: cell viability in Huh7 cells, primary screen, cytotoxicity control for HCV replication inhibitor project, CellTiter-Glo luminescence, basal, 48 h (AID 1143).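 Note: Huh7 hepatoma cells carrying a hepatitis C replication reporter with no stimulus; test concentration not given here.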 The conditions noted are these: Huh7 HCV replicon, higher = more signal, called active from +8 up or from −8 down. On the technique in general: Cellular ATP, detected with luciferase, serves as a proxy for viable cell number.

Experiment [12] can be described thus: P. aeruginosa biofilm formation inhibitors, primary screen, PAO1 strain, BacTiter-Glo luminescence, LB-PBS (AID 1144). Conditions: 12 h, higher = more signal.
Experiment [13] can be described thus: CREB reporter modulators without forskolin, primary screen, cell-based, PC12, CRE-LacZ reporter, unstimulated (AID 1145). Conditions: no forskolin, luminescence, 4.5 h, higher = more signal, called active from +8 up or from −8 down.
Experiment [14] is described as follows: CREB reporter modulators under forskolin, primary screen, cell-based, PC12, CRE-LacZ reporter, forskolin-stimulated (AID 1146).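 Note: PC12 cells with 6xCRE LacZ reporter stimulated by forskolin 10 µM; beta-galactosidase reporter signal reflecting CREB driven transcription.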 The conditions noted are these: luminescence, 4.5 h, higher = more signal, called active from +8 up or from −8 down.
In experiment [15] the target is Streptavidin (Streptomyces avidinii) (UniProt P22629). The experiment is described as follows: streptavidin binders on small-molecule microarray, primary screen, artefact control for SMM compound annotation, biophysical, 635/667 nm fluorescence (AID 1147).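 Note: signal reflects streptavidin binding to arrayed compounds as a control protein.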 Conditions: streptavidin binding, higher = more signal.
Experiment [16] is described as follows: small-molecule binders of probe aInhba, primary screen, biochemical, small-molecule microarray, 635/667 nm fluorescence (AID 1148).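 Note: score merges 667nm spot fluorescence with signal-to-noise for antibody binding to printed compounds.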 Conditions: higher = more signal.
Experiment [17] concerns the target Torsin-1A (Homo sapiens) (UniProt O14656). The experiment is described as follows: torsin A binders from cell lysate, primary screen, small-molecule microarray, wild-type, 635/667 nm (AID 1149). Conditions: COS7 hTOR1A-WT lysate, 635 nm fluorescence, higher = more signal.
The target is the same in experiment [18]. Briefly: small-molecule binders of mutant TOR1A in lysate, primary screen, cell lysate, small-molecule microarray, COS7 lysate, 635/667 nm fluorescence (AID 1150).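 Note: score pools 667 nm emission and signal to noise measuring lysate protein binding.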 Conditions: COS7 hTOR1A mutant lysate, 635 nm fluorescence, higher = more signal.
Experiment [19] deals with Sonic hedgehog protein (Shh). The experiment is described as follows: small-molecule binders of Shh protein, primary screen, biochemical, small-molecule microarray, 635/667 nm fluorescence (AID 1151).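 Note: Shh protein binding to compounds spotted on small-molecule microarray slides; score combines spot fluorescence intensity with signal-to-noise across triplicate slides.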 Conditions: small-molecule microarray binding, 635 nm fluorescence; higher = more signal.

The structures appear in SMILES notation. Active and inactive are the calls of the source. Unless noted, the rule behind the calls is not given here.

Sequence of Fibroblast growth factor 2 (Homo sapiens) (P09038 whole entry, looked up): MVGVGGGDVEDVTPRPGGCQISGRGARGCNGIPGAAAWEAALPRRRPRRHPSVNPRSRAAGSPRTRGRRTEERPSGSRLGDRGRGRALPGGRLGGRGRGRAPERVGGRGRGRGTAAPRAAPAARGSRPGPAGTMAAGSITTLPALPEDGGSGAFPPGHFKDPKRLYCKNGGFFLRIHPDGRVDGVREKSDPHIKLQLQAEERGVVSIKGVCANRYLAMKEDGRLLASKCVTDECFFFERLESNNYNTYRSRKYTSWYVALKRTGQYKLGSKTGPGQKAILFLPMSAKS
Sequence of Follistatin (Homo sapiens) (P19883 whole entry, looked up): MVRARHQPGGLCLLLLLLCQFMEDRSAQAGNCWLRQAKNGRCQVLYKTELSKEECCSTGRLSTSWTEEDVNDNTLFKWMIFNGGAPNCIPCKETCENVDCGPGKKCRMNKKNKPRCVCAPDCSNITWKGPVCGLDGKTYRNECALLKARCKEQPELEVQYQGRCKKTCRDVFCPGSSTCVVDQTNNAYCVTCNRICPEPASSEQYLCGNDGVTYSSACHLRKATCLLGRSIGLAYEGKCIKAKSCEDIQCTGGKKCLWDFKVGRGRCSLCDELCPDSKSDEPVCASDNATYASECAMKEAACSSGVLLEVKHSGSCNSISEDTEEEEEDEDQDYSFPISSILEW
Sequence of Streptavidin (Streptomyces avidinii) (P22629 whole entry, looked up): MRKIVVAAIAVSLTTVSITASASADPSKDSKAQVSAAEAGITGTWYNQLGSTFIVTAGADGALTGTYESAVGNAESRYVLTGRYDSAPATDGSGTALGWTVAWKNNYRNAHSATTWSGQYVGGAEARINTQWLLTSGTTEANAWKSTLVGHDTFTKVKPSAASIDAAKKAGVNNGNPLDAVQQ
Sequence of Luciferin 4-monooxygenase (Photinus pyralis) (P08659 whole entry, looked up): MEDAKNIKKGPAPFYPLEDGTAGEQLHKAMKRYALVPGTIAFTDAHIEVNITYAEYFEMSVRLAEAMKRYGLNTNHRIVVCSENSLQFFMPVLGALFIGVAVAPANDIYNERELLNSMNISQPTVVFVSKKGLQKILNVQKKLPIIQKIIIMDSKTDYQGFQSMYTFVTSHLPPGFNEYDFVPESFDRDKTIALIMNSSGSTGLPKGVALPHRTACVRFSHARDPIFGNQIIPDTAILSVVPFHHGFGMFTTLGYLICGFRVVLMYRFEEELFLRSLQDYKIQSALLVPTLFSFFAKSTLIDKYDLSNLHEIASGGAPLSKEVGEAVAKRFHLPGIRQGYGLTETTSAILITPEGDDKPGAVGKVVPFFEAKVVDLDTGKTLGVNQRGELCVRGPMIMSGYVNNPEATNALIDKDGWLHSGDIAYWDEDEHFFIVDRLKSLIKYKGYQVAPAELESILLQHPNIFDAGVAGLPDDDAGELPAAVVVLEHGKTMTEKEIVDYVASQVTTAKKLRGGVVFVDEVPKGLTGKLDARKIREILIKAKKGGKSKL
Sequence of Torsin-1A (Homo sapiens) (O14656 whole entry, looked up): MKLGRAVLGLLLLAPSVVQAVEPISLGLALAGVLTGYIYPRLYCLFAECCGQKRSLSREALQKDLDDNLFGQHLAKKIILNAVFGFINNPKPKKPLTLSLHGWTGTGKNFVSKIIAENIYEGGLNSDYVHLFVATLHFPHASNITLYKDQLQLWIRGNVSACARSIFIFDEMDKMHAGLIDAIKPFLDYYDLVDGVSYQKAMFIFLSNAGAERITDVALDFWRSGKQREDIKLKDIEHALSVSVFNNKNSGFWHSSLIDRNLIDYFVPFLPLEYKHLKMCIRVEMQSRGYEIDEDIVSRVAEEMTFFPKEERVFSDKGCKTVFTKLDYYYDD
Sequence of Focal adhesion kinase 1 (Homo sapiens) (Q05397 whole entry, looked up): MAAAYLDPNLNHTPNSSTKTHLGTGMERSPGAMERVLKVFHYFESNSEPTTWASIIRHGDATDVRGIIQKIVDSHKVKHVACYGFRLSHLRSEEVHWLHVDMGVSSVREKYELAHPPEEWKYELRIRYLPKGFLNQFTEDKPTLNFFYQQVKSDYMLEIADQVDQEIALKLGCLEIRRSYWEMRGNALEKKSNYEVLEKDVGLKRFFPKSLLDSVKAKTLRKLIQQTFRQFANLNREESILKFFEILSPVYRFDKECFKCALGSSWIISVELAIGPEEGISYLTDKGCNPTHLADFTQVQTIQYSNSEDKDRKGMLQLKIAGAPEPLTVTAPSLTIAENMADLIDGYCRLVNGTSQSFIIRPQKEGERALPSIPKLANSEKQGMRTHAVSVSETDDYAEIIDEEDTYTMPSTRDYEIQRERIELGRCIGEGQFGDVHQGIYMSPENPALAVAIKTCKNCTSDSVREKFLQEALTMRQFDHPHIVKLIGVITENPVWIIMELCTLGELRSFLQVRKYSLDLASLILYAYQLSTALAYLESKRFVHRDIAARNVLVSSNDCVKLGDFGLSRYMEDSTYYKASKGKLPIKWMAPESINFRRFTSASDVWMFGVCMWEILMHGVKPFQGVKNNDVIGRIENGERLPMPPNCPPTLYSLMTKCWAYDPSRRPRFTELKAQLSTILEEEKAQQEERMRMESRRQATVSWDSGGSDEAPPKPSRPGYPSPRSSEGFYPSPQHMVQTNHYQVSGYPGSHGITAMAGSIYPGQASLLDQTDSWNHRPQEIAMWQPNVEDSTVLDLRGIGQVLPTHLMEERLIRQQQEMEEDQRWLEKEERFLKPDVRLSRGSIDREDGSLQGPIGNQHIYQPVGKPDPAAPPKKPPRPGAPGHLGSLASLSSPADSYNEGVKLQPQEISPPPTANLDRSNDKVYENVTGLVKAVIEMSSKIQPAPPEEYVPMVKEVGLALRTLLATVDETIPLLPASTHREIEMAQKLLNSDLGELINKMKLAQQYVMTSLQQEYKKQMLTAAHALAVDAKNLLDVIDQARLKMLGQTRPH

For `CO[C@H]1COC(=O)CC=C[C@H](C)[C@@H](OC)COC(=O)[C@@H](C)NC(=O)CC=C[C@@H]1C`, the composite z-score was 0.437 in experiment [1]; -1.32 in [2]; -0.535 in experiment [3]; -1.31 in experiment [4]; 1.45 in [5]; 1.1 in experiment [6]. Besides, the composite z-score in the experiment with Lefty1 is 1.47; in experiment [8], 0.0216; in [10], 0.0073; in experiment [15], -0.343; in experiment [16], -0.233; in the experiment with Torsin-1A (Homo sapiens) [17], 3.05. Besides, the composite z-score with Torsin-1A (Homo sapiens) [18] worked out at 2.16; in [19], 2.14. Besides, the z-score in experiment [7] was -1.05; in experiment [9], 0.674 (inactive); in experiment [11], -1.42 (inactive); in experiment [12] it was -1.15 (inactive); in experiment [13], -0.0824 (inactive); in experiment [14] it was 0.123 (inactive).
Regarding `CCOC(=O)[C@H](CC(C)C)NC(=O)CCC1CC(OC(=O)NCc2cccc3ccccc23)CC2(CCCC(COC(=O)NCc3cccc(C(F)(F)F)c3)O2)O1` (stereo not given in full), the composite z-score is -0.206 in [1]; 0.492 in experiment [2]; -0.0868 in experiment [3]; 0.52 in experiment [4]; 0.312 in [5]; 0.231 in experiment [6]. In addition, the composite z-score is 0.42 in the experiment with Lefty1; 0.0501 in [8]; -0.0645 in experiment [10]; 0.626 in [15]; -0.0872 in experiment [16]; 0.27 with Torsin-1A (Homo sapiens) [17]. In addition, the composite z-score was found to be 0.261 with Torsin-1A (Homo sapiens) [18] and 0.258 in [19]. Also, the z-score in experiment [7] was 0.841; in experiment [9] it was 0.421 (inactive); in [11], -0.0149 (inactive); in experiment [12], -0.658 (inactive); in [13], 0.288 (inactive); in experiment [14], -0.274 (inactive).
Turning to `COC(=O)[C@@H]1CC[C@H](C)[C@@H](c2ccc(C)cc2)N1C(=O)c1ccc(C=NO[C@@H]2O[C@H](COC(C)=O)[C@@H](OC(C)=O)[C@H](OC(C)=O)[C@H]2OC(C)=O)cc1`, the composite z-score in [1] is 2.08; in experiment [2], 0.68; in experiment [3], -0.169; in experiment [4] it was 0.926; in experiment [5] it was 0.551; in [6], 0.336. Further, the composite z-score is 1.06 in the experiment with Lefty1; 0.347 in experiment [8]; -0.0196 in experiment [10]; 0.253 in experiment [15]; -0.0986 in experiment [16]; 0.203 with Torsin-1A (Homo sapiens) [17]. In addition, the composite z-score with Torsin-1A (Homo sapiens) [18] amounted to 0.121; in [19], 0.891. Further, the z-score in experiment [7] was 0.0992; in experiment [9], 0.945 (inactive); in experiment [11], -3.41 (inactive); in experiment [12], -0.553 (inactive); in [13], 2.22 (inactive); in [14] it was -0.138 (inactive).
As for `CCc1cc2c(nc1CC)CCN(CCC(C)=NO[C@H](C)c1cn([C@@H]3COC[C@H]3O)nn1)C2`, the composite z-score is -0.0963 in [1]; -0.139 in experiment [2]; -0.162 in [3]; 0.522 in experiment [4]; 0.523 in [5]; 0.305 in experiment [6]. The composite z-score was 0.204 in the experiment on Lefty1; 0.199 in experiment [8]; -0.0763 in experiment [10]; 0.383 in experiment [15]; -0.0963 in [16]; 0.161 with Torsin-1A (Homo sapiens) [17]. The composite z-score with Torsin-1A (Homo sapiens) [18] was 0.292; in experiment [19], 0.282. Also, the z-score was 0.537 in experiment [7]; 0.221 (inactive) in [9]; 0.401 (inactive) in experiment [11]; 1.7 (inactive) in [12]; 0.238 (inactive) in experiment [13]; -0.183 (inactive) in experiment [14].
As for `CO[C@@H]1COC(=O)[C@@H](C)NC(=O)CC=C[C@@H](C)[C@H](NS(=O)(=O)c2ccc(C)cc2)COC(=O)[C@H](C)NC(=O)CC=C[C@H]1C`, the composite z-score in experiment [1] was -0.0135; in experiment [2], -0.693; in experiment [3] it was -0.0691; in [4], -0.965; in experiment [5], 0.848; in experiment [6] it was 0.0303. The composite z-score in the experiment with Lefty1 was 0.895; in experiment [8], -0.694; in experiment [10] it was -0.0222; in [15], -0.967; in [16], -0.218; with Torsin-1A (Homo sapiens) [17] it was 1.31. The composite z-score with Torsin-1A (Homo sapiens) [18] amounted to 0.584; in experiment [19], 1.33. For the same compound, the z-score is 1.07 in [7]; -1.15 (inactive) in experiment [9]; 0.806 (inactive) in [11]; 0.829 (inactive) in [12]; 0.881 (inactive) in experiment [13]; -0.314 (inactive) in experiment [14].

The values above are taken from PubChem BioAssay.
